Key:
[1] = test system: Saccharomyces cerevisiae BY4741 SeMeCo community; assay: z-score of prototroph abundance vs DMSO median; higher = larger share of this subpopulation than in DMSO controls; details: 10 µM; 24 h; SM minimal medium; subpopulation (auxotrophy): Prototroph
Summary of the method: (§1)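 Automated confocal microscopy of paraformaldehyde-fixed cells was used to follow a Saccharomyces cerevisiae BY4741 community carrying four plasmids, each restoring one auxotrophy and encoding a distinct fluorescent protein. The community was pre-grown overnight to OD600 1.0, diluted to 0.3, and added at 70 µl to 384-well plates acoustically predosed with library drugs (10 µM final) for 24 h of growth in minimal SM medium. Single-auxotroph fluorescent strains set thresholds and autofluorescence correction, and each subpopulation's abundance was scored as a z-score against the vehicle-well median.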

[2] = test system: Saccharomyces cerevisiae BY4741 SeMeCo community; assay: z-score of subpopulation abundance vs DMSO median, subpopulation auxotrophic for M; higher = larger share of this subpopulation than in DMSO controls; details: 10 µM; 24 h; SM minimal medium; subpopulation (auxotrophy): M
Summary of the method: as §1

[3] = test system: Saccharomyces cerevisiae BY4741 SeMeCo community; assay: z-score of subpopulation abundance vs DMSO median, subpopulation auxotrophic for L; higher = larger share of this subpopulation than in DMSO controls; details: 10 µM; 24 h; SM minimal medium; subpopulation (auxotrophy): L
Summary of the method: as §1

[4] = test system: Saccharomyces cerevisiae BY4741 SeMeCo community; assay: z-score of subpopulation abundance vs DMSO median, subpopulation auxotrophic for U; higher = larger share of this subpopulation than in DMSO controls; details: 10 µM; 24 h; SM minimal medium; subpopulation (auxotrophy): U
Summary of the method: as §1

[5] = test system: Saccharomyces cerevisiae BY4741 SeMeCo community; assay: z-score of subpopulation abundance vs DMSO median, subpopulation auxotrophic for H; higher = larger share of this subpopulation than in DMSO controls; details: 10 µM; 24 h; SM minimal medium; subpopulation (auxotrophy): H
Summary of the method: as §1

[6] = test system: Saccharomyces cerevisiae BY4741 SeMeCo community; assay: z-score of subpopulation abundance vs DMSO median, subpopulation auxotrophic for LU; higher = larger share of this subpopulation than in DMSO controls; details: 10 µM; 24 h; SM minimal medium; subpopulation (auxotrophy): LU
Summary of the method: as §1

[7] = test system: Saccharomyces cerevisiae BY4741 SeMeCo community; assay: z-score of subpopulation abundance vs DMSO median, subpopulation auxotrophic for LM; higher = larger share of this subpopulation than in DMSO controls; details: 10 µM; 24 h; SM minimal medium; subpopulation (auxotrophy): LM
Summary of the method: as §1

[8] = test system: Saccharomyces cerevisiae BY4741 SeMeCo community; assay: z-score of subpopulation abundance vs DMSO median, subpopulation auxotrophic for HM; higher = larger share of this subpopulation than in DMSO controls; details: 10 µM; 24 h; SM minimal medium; subpopulation (auxotrophy): HM
Summary of the method: as §1

[9] = test system: Saccharomyces cerevisiae BY4741 SeMeCo community; assay: z-score of subpopulation abundance vs DMSO median, subpopulation auxotrophic for HU; higher = larger share of this subpopulation than in DMSO controls; details: 10 µM; 24 h; SM minimal medium; subpopulation (auxotrophy): HU
Summary of the method: as §1

[10] = test system: Saccharomyces cerevisiae BY4741 SeMeCo community; assay: z-score of subpopulation abundance vs DMSO median, subpopulation auxotrophic for UM; higher = larger share of this subpopulation than in DMSO controls; details: 10 µM; 24 h; SM minimal medium; subpopulation (auxotrophy): UM
Summary of the method: as §1

[11] = test system: Saccharomyces cerevisiae BY4741 SeMeCo community; assay: z-score of subpopulation abundance vs DMSO median, subpopulation auxotrophic for HL; higher = larger share of this subpopulation than in DMSO controls; details: 10 µM; 24 h; SM minimal medium; subpopulation (auxotrophy): HL
Summary of the method: as §1

[12] = test system: Saccharomyces cerevisiae BY4741 SeMeCo community; assay: z-score of subpopulation abundance vs DMSO median, subpopulation auxotrophic for HLU; higher = larger share of this subpopulation than in DMSO controls; details: 10 µM; 24 h; SM minimal medium; subpopulation (auxotrophy): HLU
Summary of the method: as §1

[13] = test system: Saccharomyces cerevisiae BY4741 SeMeCo community; assay: z-score of subpopulation abundance vs DMSO median, subpopulation auxotrophic for HLM; higher = larger share of this subpopulation than in DMSO controls; details: 10 µM; 24 h; SM minimal medium; subpopulation (auxotrophy): HLM
Summary of the method: as §1

[14] = test system: Saccharomyces cerevisiae BY4741 SeMeCo community; assay: z-score of subpopulation abundance vs DMSO median, subpopulation auxotrophic for HUM; higher = larger share of this subpopulation than in DMSO controls; details: 10 µM; 24 h; SM minimal medium; subpopulation (auxotrophy): HUM
Summary of the method: as §1

[15] = test system: Saccharomyces cerevisiae BY4741 SeMeCo community; assay: z-score of subpopulation abundance vs DMSO median, subpopulation auxotrophic for LUM; higher = larger share of this subpopulation than in DMSO controls; details: 10 µM; 24 h; SM minimal medium; subpopulation (auxotrophy): LUM
Summary of the method: as §1

[16] = test system: Saccharomyces cerevisiae BY4741 SeMeCo community; assay: z-score of subpopulation abundance vs DMSO median, subpopulation auxotrophic for HLUM; higher = larger share of this subpopulation than in DMSO controls; details: 10 µM; 24 h; SM minimal medium; subpopulation (auxotrophy): HLUM
Summary of the method: as §1

SMILES | z-score of prototroph abundance [1] | z-score of subpopulation abundance [2] | z-score of subpopulation abundance [3] | z-score of subpopulation abundance [4] | z-score of subpopulation abundance [5] | z-score of subpopulation abundance [6] | z-score of subpopulation abundance [7] | z-score of subpopulation abundance [8] | z-score of subpopulation abundance [9] | z-score of subpopulation abundance [10] | z-score of subpopulation abundance [11] | z-score of subpopulation abundance [12] | z-score of subpopulation abundance [13] | z-score of subpopulation abundance [14] | z-score of subpopulation abundance [15] | z-score of subpopulation abundance [16]
CNCC[C@H](Oc1cccc2ccccc12)c1cccs1 [Duloxetine] | 0.49 | 0.27 | -1.31 | -0.4 | -0.81 | -0.71 | -0.49 | 0.1 | -0.4 | -0.39 | -1.33 | -1.41 | -0.37 | 0.24 | -0.47 | -0.23
C=CC(C)(O)CCC=C(C)C (stereo not drawn) [Linalool] | -0.57 | 0.32 | -0.24 | 1.02 | -0.37 | 0.53 | -0.19 | – | 0.69 | 0.7 | -0.47 | -0.06 | -0.24 | -0.24 | -0.39 | -0.32
CSCC1CN(/N=C/c2ccc([N+](=O)[O-])o2)C(=O)O1 (stereo not drawn) [Nifuratel] | – | 3.2 | 3.68 | -7.52 | 5.51 | -5.94 | 3.06 | 1.92 | -5.85 | – | 4.21 | -1.21 | 2.19 | -2.83 | – | –
CC1(C)CC[C@]2(C(=O)O)CC[C@]3(C)C(=CC[C@@H]4[C@@]5(C)CC[C@H](O)C(C)(C)[C@@H]5CC[C@]43C)[C@@H]2C1 [Oleanolic Acid] | – | 0.25 | -0.03 | -0.6 | -0.07 | -0.16 | 0.88 | 1.05 | 0.23 | 0.1 | 0.59 | 0.15 | 0.33 | 0.93 | 0.78 | 0.12

— the supplement of paper PMC8975748
